BL2 CD40 inh: inhibitors of CD40-induced NF-kB signaling, primary screen, BL2 cells, luciferase reporter, single point | inhibition, % at 10 µM | CD40L-induced, 4 h | AID 1053188, 2014 | 0.94% of 83,000 active;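 active = mean inhibition of at least 50% with a set share of replicates also reaching that level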;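 also: 0% = neutral control wells and 100% = IKK inhibitor VII at 50 µM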
Starred values were filed as active, the others as inactive; + = active, no number; [ ] = dose if it differs, or a comment. The sample as a whole holds a higher share of hits than the screen did.

SMILES	BL2 CD40 inh
CCCNC(=O)N1C[C@@H]2[C@H](c3ccccc31)[C@@H](CO)N2C(=O)Nc1ccc(F)cc1	-3
COc1ccc(CN(C)C[C@H]2Oc3ccc(NC(=O)Cc4cn(C)c5ccccc45)cc3CC(=O)N([C@@H](C)CO)C[C@@H]2C)cc1	6
COc1cccc(S(=O)(=O)N(C)C[C@H]2OCc3cnnn3CCCC(=O)N([C@H](C)CO)C[C@H]2C)c1	2[25 µM]
N#C[C@@H]1[C@H](c2ccc(C#Cc3ccccc3F)cc2)[C@@H](CO)N1C(=O)C1CCC1	81*
O=C(Nc1ccc(F)cc1)N1CC(=O)N2[C@@H](CO)[C@@H](c3ccc(C#Cc4ccc(F)cc4)cc3)[C@@H]2C1	12
Cc1ccccc1OCC(=O)Nc1ccc2c(c1)C(=O)c1ccccc1C2=O	-9
Cc1cc(C(=O)COC(=O)c2ccc(Br)o2)c(C)n1Cc1ccco1	-17
COC(=O)C[C@H]1C[C@@H]2c3cc(NC(=O)Nc4ccccc4)ccc3O[C@@H]2[C@H](CO)O1	-2[25 µM]
CC(=O)N1[C@@H]2c3ccc(C4=CCCC4)c(=O)n3C[C@H]1[C@H](CO)[C@H]2C(=O)NC1CCC1	5
CC1CC(C)CN(S(=O)(=O)c2ccc3c(c2)CC(=O)N3)C1 (stereo not given)	13
CNc1c2cccc(C)c2nc2c(C(=O)NCCN(C)C)cccc12	86*
O=C(CCN1CCCCC1)c1ccc2c(c1)OCCO2	0
CCOC(=O)C1(C)CCCCCN1C(=O)c1ccccc1F (stereo not given)	1
c1ccc(-c2noc(-c3ccno3)n2)nc1	-25
C[C@H]1CCCCO[C@@H](CN(C)Cc2ccncc2)[C@@H](C)CN([C@@H](C)CO)C(=O)c2cc(NS(=O)(=O)c3ccc(Cl)cc3)ccc2O1	11[25 µM]
CC(C)c1cccc(NC(=O)C[C@H]2CC[C@H]3[C@@H](COc4ccc(NS(=O)(=O)c5ccccc5Cl)cc4C(=O)N3C)O2)c1	24[25 µM]
COc1cccc(/C=N/Nc2ccc(C(=O)O)cc2)c1O	96*
COc1cc(/C=C/C(=O)Nc2ccc(S(=O)(=O)Nc3onc(C)c3C)cc2)cc(OC)c1OC	8
CC(C)NC(=O)N(C)C[C@@H]1OCCCC[C@H](C)Oc2ccc(NC(=O)NC3CCCCC3)cc2C(=O)N([C@@H](C)CO)C[C@@H]1C	-1
NNC(=O)c1cccc(COc2cccc(Br)c2)c1	-57
COc1ccc(CN2CC3(CN(S(=O)(=O)c4ccc(C)cc4)C3)c3c([nH]c4cc(OC)ccc34)[C@H]2CO)cc1	55*[25 µM]
CS(=O)(=O)N1[C@H](CO)[C@@H](c2ccccc2)C12CN(C(=O)c1ccccc1F)C2	-19[25 µM]
CC(=O)N(C)C[C@H]1Oc2ccccc2CC(=O)N(C)C[C@@H]1C	-1
O=C(NCC[C@H]1CC[C@@H](NC(=O)c2ccccc2F)[C@H](CO)O1)c1cnccn1	-1[25 µM]
O=C(c1ccc2c(c1)CCC2)N1CCN(Cc2ccccc2)CC1	-8
SMILES	BL2 CD40 inh
OC(CCCN1CCC(O)(c2ccc(Cl)cc2)CC1)c1ccc(F)cc1 (stereo not given)	18
COc1ccc2c3c([nH]c2c1)[C@@H](CO)N(C(=O)CN(C)C)CC31CN(C(=O)c2cccnc2)C1	-7[25 µM]
O=C(CCNC(=O)c1ccccc1Cl)Nc1nc2ccccc2[nH]1	-11
O=C(Cc1ccncc1)Nc1ccc2c(c1)[C@H]1C[C@H](CC(=O)N3CCc4ccccc4C3)O[C@@H](CO)[C@H]1O2	1[25 µM]
COC(=O)c1ccc(CN2CC(=O)N3[C@H](CO)[C@H](c4ccc(-c5cccnc5)cc4)[C@@H]3C2)cc1	-8[25 µM]
COc1ccccc1C(=O)Nc1nc(-c2ccc3c(c2)OCCO3)cs1	50*
C[C@@H]1CN([C@@H](C)CO)C(=O)c2cccc(NC(=O)C3CCCCC3)c2O[C@@H]1CN(C)S(C)(=O)=O	-6[25 µM]
CC12CN3CC(C)(CN(C1)C3c1ccc3c(c1)OCO3)C2=O (stereo not given)	36*
C/C=C/c1ccc(C2[C@H]3CNC[C@@H]2N3Cc2cccc(C(F)(F)F)c2)cc1 (stereo not given in full)	1[25 µM]
COc1ccc(CC(=O)OCC(=O)NCc2ccco2)cc1	5
O=C(C1CCC1)N1CCc2cc(S(=O)(=O)N3CCCCC3)ccc21	+
CC1CC(C)C(=NNC(N)=O)C(C(O)CC2CCC(=O)NC2=O)C1 (stereo not given)	56*
N#Cc1ccc(-c2ccc([C@@H]3[C@H]4CN(C(=O)Nc5ccc(F)cc5)CCCCN4[C@H]3CO)cc2)cc1	6[25 µM]
O=C(Nc1nc2ccccc2s1)c1ccc(F)cc1	-80
COc1ccc2c3c([nH]c2c1)[C@H](CO)N(C(=O)Nc1ccc(F)cc1)CC31CN(S(=O)(=O)c2ccc(C)cc2)C1	18[25 µM]
CCCCC[C@H](O)/C=C/[C@@H]1[C@@H](C/C=C\CCCC(=O)O)[C@@H](O)C[C@H]1O	-3
CCOC(=O)Cn1cnc2sc3c(c2c1=O)CCC3	56*
COc1ccc2c3c([nH]c2c1)[C@@H](CO)N(Cc1ccc(Cl)cc1)CC31CN(S(C)(=O)=O)C1	11[25 µM]
O=C(N/N=C/c1cccnc1)c1ccc2c(c1)OCO2	-33
C(=Cc1c[nH]c2ccccc12)c1nccc2ccccc12	62*
COc1cccc(-c2ccc3c(c2)[C@@H]2[C@@H](CCN2C(=O)c2ccccc2F)[C@H](CO)N3C)c1	19[25 µM]
NS(=O)(=O)c1ccc(N/N=C/c2ccccn2)c([N+](=O)[O-])c1	2
Cc1cc(C)nc(NC(=O)CN2C(=O)c3ccccc3S2(=O)=O)n1	4
Cc1cccc(-n2c(SCc3ccc([N+](=O)[O-])cc3)nnc2-c2c[nH]c3ccccc23)c1	13
COc1ccc2c3c(n(C)c2c1)[C@H](CO)N(S(C)(=O)=O)CC31CCN(C(=O)C2CCCC2)CC1	-1[25 µM]
SMILES	BL2 CD40 inh
C[C@@H]1CCCCO[C@@H](CN(C)CC2CCCCC2)[C@@H](C)CN([C@@H](C)CO)C(=O)c2cc(NC(=O)Nc3ccc(C(F)(F)F)cc3)ccc2O1	97*[25 µM]
O=C(C[C@@H]1CC[C@H](NC(=O)NC2CCCC2)[C@@H](CO)O1)NCc1ccc(F)cc1	-1
CCCC#Cc1ccc2c(c1)[C@@H]1[C@@H](CCN1S(=O)(=O)c1cccc(F)c1)[C@@H](CO)N2C	-6[25 µM]
O=C(c1ccc([N+](=O)[O-])o1)N1CCN(c2nc3c(Cl)cccc3s2)CC1	14
Cc1cccc[n+]1CCCCCCCCCC[n+]1ccccc1C	9
Cc1cc(C(=O)COC(=O)c2ccc(Br)o2)c(C)n1C	-7
O=C(NCCCn1ccnc1)c1ccc(N2CCCCC2)c([N+](=O)[O-])c1	18
C[C@]12CC[C@H](O)CC1=CCC1C2CC[C@@]2(C)C1CC[C@@H]2NC(=O)[C@@H](N)Cc1ccccc1 (stereo not given in full)	10
COc1ccc(C=Cc2ccc3ccccc3n2)c(OC)c1	49*
CN1C(=O)c2cc(NC(=O)C3CCC3)ccc2OC[C@H]2O[C@@H](CC(=O)NCCc3ccncc3)CC[C@@H]21	1
COc1ccc(NS(=O)(=O)c2cccc(C(=O)NN=Cc3ccc(OC)cc3OC)c2)cc1	-4
C[C@H]1CN([C@@H](C)CO)C(=O)c2c(c3ccccc3n2C)-c2ccccc2CO[C@H]1CN(C)Cc1cccc(F)c1	12
N#C[C@@H]1[C@H](c2ccc(C#Cc3ccc(F)cc3)cc2)[C@@H](CO)N1C(=O)C1CCC1	90*[25 µM]
CCCNC(=O)N1[C@@H](C#N)[C@@H](c2ccc(C3=CCCCC3)cc2)[C@@H]1CO	22[25 µM]
O=C(C[C@H]1C[C@@H]2c3cc(NS(=O)(=O)c4ccc(F)cc4)ccc3O[C@@H]2[C@@H](CO)O1)NCc1cccnc1	-18[25 µM]
Cn1c(=O)c2[nH]c(SCCN3CCCCC3)nc2n(C)c1=S	7
N#C[C@@H]1[C@@H](c2ccc(C#Cc3ccc(F)cc3)cc2)[C@H](CO)N1C(=O)C1CCCC1	-2
O=C(C[C@H]1C[C@H]2c3cc(NC(=O)c4cccnc4)ccc3O[C@H]2[C@@H](CO)O1)NC1CCCC1	8
COc1ccc(/C=C/C(=O)OCC(=O)Nc2ccc3[nH]c(=O)[nH]c3c2)cc1OC	1
